Experimental data: publication PMC7862700, “An all-to-all approach to the identification of sequence-specific readers for epigenetic DNA modifications on cytosine”

How the values were obtained:
Assay in all cases: DAPPL (digital affinity profiling via proximity ligation, sequencing); 10 mM Tris-HCl pH 7.5, 50 mM NaCl, 1 mM DTT, 4% glycerol, room temperature, 30 min; GST-TFs on glutathione beads, 16-mer random dsDNA library, 0.1% formaldehyde crosslink after washing; high values mean tight binding
[1] = target: T1, FLI1 (Homo sapiens, UniProt Q01543 1-452); details: protein: recombinant; tags: N-terminal GST; dsDNA, one strand shown
T1 sequence: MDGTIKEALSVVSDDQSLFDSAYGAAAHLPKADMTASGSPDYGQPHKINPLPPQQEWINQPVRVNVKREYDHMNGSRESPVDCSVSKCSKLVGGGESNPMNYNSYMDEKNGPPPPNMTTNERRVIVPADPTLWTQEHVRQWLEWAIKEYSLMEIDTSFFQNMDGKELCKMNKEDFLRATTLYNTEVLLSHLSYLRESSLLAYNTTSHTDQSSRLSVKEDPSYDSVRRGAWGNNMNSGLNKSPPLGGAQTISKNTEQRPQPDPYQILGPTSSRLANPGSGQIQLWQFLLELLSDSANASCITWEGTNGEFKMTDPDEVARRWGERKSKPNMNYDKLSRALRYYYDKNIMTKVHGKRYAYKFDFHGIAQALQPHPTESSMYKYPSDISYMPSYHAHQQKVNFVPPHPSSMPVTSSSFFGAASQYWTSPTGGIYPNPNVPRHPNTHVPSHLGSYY
Procedure, shortened: (§1)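 Each value of binding signal is a hexamer's read frequency for a factor divided by the same hexamer's frequency in the tag-only sample. Barcoded, bead-captured GST fusions of human transcription factors made in yeast were pooled with that sample and incubated with 200 nmole of a random double-stranded 16-mer DNA library in Tris/NaCl/DTT/glycerol buffer at room temperature for 30 min. Washing, 0.1% formaldehyde crosslinking, proximity ligation, PCR and Illumina NextSeq500 sequencing followed.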

[2] = target: T2, ELK1 (Homo sapiens, UniProt P19419 1-428); details: protein: recombinant; tags: N-terminal GST; dsDNA, one strand shown
T2 sequence: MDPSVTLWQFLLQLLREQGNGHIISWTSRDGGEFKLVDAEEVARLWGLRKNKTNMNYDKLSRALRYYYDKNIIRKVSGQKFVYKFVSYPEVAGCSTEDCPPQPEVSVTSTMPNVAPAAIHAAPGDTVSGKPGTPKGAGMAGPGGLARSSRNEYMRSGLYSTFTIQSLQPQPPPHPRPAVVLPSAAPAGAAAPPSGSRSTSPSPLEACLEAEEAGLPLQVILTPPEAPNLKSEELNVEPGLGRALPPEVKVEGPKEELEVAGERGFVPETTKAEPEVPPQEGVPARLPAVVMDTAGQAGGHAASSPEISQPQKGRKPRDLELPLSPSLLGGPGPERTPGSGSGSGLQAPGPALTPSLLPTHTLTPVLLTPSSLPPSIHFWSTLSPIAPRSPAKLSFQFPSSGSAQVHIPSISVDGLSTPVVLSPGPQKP
Procedure, shortened: as §1

[3] = target: T3, GABPA (Homo sapiens, UniProt Q06546 1-454); details: protein: recombinant; tags: N-terminal GST; dsDNA, one strand shown
T3 sequence: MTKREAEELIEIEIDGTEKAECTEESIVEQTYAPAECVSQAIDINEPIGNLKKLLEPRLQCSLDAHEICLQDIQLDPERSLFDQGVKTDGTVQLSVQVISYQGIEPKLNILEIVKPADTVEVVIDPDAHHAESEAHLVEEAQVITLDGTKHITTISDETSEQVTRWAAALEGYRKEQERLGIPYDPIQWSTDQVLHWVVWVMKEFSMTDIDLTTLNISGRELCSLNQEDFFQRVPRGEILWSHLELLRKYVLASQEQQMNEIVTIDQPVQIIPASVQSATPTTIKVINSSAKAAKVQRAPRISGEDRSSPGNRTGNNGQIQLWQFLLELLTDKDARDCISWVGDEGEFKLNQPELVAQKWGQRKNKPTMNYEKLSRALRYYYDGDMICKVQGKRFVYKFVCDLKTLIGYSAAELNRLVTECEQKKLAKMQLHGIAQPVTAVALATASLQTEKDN
Procedure, shortened: as §1

[4] = target: T4, ERG (Homo sapiens, UniProt P11308 1-479); details: protein: recombinant; tags: N-terminal GST; dsDNA, one strand shown
T4 sequence: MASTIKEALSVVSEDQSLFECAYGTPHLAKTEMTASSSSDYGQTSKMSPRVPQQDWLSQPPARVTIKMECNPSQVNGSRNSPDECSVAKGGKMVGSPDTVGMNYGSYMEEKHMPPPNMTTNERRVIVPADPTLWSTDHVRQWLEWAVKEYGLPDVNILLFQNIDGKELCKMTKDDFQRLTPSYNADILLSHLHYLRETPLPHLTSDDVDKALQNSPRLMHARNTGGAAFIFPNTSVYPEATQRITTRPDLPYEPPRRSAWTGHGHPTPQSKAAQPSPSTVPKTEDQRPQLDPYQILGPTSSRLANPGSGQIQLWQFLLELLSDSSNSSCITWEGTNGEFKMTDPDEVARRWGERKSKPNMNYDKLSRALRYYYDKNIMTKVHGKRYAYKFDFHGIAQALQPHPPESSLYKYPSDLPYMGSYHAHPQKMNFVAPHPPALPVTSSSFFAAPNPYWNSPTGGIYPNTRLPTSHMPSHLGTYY
Procedure, shortened: as §1

[5] = target: ELF1 (Homo sapiens, UniProt P32519 1-619); details: protein: recombinant; tags: N-terminal GST; dsDNA, one strand shown
Procedure, shortened: as §1

[6] = target: T5, EHF (Homo sapiens, UniProt Q9NZC4 1-300); details: protein: recombinant; tags: N-terminal GST; dsDNA, one strand shown
T5 sequence: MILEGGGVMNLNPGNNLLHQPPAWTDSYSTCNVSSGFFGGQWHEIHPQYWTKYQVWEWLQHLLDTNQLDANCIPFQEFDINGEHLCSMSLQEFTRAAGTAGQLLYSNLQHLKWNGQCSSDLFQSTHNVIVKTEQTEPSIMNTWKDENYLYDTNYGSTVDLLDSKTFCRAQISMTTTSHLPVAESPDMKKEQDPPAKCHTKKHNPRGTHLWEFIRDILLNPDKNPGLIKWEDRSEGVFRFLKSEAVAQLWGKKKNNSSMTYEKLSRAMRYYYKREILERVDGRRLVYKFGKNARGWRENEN
Procedure, shortened: as §1

[7] = target: SPI1 (Homo sapiens, UniProt P17947 1-270); details: protein: recombinant; tags: N-terminal GST; dsDNA, one strand shown
Procedure, shortened: as §1

[8] = target: SPIB (Homo sapiens, UniProt Q01892 1-262); details: protein: recombinant; tags: N-terminal GST; dsDNA, one strand shown
Procedure, shortened: as §1

[9] = target: T6, ELK3 (Homo sapiens, UniProt P41970 1-407); details: protein: recombinant; tags: N-terminal GST; dsDNA, one strand shown
T6 sequence: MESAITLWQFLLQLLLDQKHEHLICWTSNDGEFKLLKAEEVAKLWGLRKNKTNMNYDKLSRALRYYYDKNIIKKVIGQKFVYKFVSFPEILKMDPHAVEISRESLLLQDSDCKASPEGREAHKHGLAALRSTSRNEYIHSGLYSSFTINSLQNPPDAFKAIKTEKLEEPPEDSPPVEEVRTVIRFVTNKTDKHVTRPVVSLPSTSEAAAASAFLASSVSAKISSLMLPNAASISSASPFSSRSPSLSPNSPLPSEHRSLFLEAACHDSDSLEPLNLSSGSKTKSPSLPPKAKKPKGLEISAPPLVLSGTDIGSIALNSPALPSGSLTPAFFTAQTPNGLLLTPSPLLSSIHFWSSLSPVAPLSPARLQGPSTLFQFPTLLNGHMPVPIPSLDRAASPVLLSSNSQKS
Procedure, shortened: as §1

[10] = target: T7, FEV (Homo sapiens, UniProt Q99581 1-238); details: protein: recombinant; tags: N-terminal GST; dsDNA, one strand shown
T7 sequence: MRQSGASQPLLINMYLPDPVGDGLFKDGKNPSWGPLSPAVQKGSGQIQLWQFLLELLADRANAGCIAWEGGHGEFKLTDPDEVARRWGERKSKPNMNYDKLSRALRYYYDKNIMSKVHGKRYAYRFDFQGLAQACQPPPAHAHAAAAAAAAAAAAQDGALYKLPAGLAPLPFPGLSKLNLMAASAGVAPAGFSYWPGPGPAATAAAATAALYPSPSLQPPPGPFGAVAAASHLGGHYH
Procedure, shortened: as §1

[11] = target: ETV5 (Homo sapiens, UniProt P41161 1-510); details: protein: recombinant; tags: N-terminal GST; dsDNA, one strand shown
Procedure, shortened: as §1

[12] = target: HSF1 (Homo sapiens, UniProt Q00613 1-529); details: protein: recombinant; tags: N-terminal GST; chain copies: 3; dsDNA, one strand shown
Procedure, shortened: as §1

[13] = target: T8, SPIC (Homo sapiens, UniProt Q8N5J4 1-248); details: protein: recombinant; tags: N-terminal GST; dsDNA, one strand shown
T8 sequence: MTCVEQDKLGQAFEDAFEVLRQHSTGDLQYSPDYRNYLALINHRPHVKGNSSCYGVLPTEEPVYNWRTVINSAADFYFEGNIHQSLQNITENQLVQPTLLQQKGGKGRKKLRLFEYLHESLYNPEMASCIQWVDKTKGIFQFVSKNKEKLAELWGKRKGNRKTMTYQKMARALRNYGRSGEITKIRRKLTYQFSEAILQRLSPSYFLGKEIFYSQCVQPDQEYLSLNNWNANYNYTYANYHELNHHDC
Procedure, shortened: as §1

[14] = target: ELF4 (Homo sapiens, UniProt Q99607 1-663); details: protein: recombinant; tags: N-terminal GST; dsDNA, one strand shown
Procedure, shortened: as §1

[15] = target: T9, ELK4 (Homo sapiens, UniProt P28324-2 1-405); details: protein: recombinant; tags: N-terminal GST; dsDNA, one strand shown
T9 sequence: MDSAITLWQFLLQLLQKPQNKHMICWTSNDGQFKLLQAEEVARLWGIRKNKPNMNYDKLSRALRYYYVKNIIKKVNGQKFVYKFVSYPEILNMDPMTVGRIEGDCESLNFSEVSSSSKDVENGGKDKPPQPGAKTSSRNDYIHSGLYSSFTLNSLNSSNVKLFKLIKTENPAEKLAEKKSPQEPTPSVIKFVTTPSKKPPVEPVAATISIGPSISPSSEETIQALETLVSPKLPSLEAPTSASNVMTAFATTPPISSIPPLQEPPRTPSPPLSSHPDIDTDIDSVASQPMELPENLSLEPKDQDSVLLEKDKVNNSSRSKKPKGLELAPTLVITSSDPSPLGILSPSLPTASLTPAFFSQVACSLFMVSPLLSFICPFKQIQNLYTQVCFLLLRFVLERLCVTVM
Procedure, shortened: as §1

[16] = target: T10, ETV2 (Homo sapiens, UniProt O00321 1-342); details: protein: recombinant; tags: N-terminal GST; dsDNA, one strand shown
T10 sequence: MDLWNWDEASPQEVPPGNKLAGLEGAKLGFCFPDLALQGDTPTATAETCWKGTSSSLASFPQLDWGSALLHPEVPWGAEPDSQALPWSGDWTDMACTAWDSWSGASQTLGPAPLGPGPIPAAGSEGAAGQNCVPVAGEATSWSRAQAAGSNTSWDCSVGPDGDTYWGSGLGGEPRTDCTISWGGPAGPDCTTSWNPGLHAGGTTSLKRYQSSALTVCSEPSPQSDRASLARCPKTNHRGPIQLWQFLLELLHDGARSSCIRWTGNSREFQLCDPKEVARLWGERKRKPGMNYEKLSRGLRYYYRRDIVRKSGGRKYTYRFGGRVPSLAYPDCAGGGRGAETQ
Procedure, shortened: as §1

[17] = target: T11, ELF3 (Homo sapiens, UniProt P78545 1-371); details: protein: recombinant; tags: N-terminal GST; dsDNA, one strand shown
T11 sequence: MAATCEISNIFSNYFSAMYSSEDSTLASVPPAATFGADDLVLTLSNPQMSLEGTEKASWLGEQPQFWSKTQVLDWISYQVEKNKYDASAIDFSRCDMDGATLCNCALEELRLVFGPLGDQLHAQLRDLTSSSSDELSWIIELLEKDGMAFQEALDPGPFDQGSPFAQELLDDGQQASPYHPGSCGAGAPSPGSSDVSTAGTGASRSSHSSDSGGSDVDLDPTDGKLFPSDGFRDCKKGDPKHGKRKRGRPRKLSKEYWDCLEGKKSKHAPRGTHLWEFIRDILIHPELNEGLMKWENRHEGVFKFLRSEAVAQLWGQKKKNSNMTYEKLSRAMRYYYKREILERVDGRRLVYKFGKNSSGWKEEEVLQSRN
Procedure, shortened: as §1

[18] = target: ETV1 (Homo sapiens, UniProt P50549 1-477); details: protein: recombinant; tags: N-terminal GST; dsDNA, one strand shown
Procedure, shortened: as §1

Chain of HSF1 (Q00613 whole entry): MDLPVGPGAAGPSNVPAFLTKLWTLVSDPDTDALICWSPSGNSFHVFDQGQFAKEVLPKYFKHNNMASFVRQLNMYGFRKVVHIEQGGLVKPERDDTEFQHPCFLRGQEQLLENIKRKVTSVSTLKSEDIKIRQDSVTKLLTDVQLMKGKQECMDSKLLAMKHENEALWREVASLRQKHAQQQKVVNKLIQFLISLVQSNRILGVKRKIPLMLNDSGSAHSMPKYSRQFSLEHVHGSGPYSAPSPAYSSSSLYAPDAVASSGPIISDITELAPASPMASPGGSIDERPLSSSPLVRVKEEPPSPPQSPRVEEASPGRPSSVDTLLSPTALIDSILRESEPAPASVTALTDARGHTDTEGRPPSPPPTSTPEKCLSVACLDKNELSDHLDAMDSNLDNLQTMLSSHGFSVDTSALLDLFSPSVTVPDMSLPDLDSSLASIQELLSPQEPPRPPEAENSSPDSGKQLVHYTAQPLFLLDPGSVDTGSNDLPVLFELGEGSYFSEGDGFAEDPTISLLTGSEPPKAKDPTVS
Chain of SPIB (Q01892 whole entry): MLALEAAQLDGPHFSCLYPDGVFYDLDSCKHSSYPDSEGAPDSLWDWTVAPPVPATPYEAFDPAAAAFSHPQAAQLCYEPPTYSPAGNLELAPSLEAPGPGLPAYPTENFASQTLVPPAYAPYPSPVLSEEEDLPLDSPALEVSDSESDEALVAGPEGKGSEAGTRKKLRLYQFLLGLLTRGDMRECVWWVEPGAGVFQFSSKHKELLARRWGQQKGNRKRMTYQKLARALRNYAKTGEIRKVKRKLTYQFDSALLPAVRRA
Chain of ELF4 (Q99607 whole entry): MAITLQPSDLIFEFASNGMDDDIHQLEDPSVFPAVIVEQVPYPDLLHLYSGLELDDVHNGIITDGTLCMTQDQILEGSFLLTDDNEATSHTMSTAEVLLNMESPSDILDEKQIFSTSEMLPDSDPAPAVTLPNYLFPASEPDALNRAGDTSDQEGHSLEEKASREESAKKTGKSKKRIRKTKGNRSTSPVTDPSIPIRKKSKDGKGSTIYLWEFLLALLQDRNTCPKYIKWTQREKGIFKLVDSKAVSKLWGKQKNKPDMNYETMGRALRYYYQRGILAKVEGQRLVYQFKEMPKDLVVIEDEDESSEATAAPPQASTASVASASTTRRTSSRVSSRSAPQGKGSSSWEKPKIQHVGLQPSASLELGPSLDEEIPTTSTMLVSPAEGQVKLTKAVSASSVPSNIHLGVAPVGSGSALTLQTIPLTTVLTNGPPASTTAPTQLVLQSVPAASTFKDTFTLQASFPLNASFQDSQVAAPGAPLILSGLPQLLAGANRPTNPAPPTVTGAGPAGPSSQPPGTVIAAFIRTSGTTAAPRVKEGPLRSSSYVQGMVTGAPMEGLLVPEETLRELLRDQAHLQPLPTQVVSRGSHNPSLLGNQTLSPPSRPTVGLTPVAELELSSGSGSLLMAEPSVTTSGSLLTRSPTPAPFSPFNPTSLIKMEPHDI
Chain of ELF1 (P32519 whole entry): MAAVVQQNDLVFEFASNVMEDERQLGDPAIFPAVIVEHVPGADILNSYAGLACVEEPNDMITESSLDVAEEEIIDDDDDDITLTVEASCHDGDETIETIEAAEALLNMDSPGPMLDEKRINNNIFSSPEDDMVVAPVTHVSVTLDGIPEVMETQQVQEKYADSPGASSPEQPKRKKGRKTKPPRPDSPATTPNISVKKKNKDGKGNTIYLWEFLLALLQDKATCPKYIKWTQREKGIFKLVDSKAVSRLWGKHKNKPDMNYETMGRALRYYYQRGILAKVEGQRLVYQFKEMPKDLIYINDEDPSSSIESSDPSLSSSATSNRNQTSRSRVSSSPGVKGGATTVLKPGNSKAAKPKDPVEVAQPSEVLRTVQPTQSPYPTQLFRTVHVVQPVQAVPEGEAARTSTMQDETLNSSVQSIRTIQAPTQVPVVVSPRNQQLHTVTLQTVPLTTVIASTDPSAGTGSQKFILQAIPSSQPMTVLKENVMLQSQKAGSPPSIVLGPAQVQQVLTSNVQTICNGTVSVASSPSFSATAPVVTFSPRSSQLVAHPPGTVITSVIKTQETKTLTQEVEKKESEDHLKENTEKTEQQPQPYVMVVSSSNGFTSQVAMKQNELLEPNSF
Chain of ETV1 (P50549 whole entry): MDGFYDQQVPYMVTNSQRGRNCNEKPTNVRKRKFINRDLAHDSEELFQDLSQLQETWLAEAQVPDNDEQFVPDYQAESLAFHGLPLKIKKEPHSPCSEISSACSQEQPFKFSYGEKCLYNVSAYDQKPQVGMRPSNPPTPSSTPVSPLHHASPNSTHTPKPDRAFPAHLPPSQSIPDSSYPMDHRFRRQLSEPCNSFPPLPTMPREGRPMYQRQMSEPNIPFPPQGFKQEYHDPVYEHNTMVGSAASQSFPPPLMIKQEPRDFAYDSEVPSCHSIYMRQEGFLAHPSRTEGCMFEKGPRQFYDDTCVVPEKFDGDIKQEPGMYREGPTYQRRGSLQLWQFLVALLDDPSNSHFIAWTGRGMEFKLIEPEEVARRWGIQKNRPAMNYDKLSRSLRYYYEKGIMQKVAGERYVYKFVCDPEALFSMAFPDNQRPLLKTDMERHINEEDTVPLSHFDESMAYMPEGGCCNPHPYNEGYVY
Chain of ETV5 (P41161 whole entry): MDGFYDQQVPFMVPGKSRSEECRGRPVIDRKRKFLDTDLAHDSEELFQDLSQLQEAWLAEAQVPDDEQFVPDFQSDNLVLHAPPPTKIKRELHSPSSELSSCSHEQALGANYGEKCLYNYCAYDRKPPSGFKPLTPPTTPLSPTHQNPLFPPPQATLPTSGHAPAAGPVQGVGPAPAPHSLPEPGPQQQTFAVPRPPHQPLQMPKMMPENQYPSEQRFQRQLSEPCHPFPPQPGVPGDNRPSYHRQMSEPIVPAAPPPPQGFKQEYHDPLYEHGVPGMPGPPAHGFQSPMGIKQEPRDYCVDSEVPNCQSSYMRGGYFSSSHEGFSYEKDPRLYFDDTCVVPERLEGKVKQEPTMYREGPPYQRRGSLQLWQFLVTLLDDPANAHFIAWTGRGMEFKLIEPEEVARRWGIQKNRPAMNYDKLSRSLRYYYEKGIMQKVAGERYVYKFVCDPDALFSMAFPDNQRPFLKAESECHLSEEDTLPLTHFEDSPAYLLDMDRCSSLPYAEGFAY

## CTGAAG
[1]
  binding signal: 1.02 fold enrichment (6-mer frequency, TF over GST control)
[2]
  binding signal: 1.14 fold enrichment (6-mer frequency, TF over GST control)
[3]
  binding signal: 1.11 fold enrichment (6-mer frequency, TF over GST control)
[4]
  binding signal: 1.08 fold enrichment (6-mer frequency, TF over GST control)
[5]
  binding signal: 1.11 fold enrichment (6-mer frequency, TF over GST control)
[6]
  binding signal: 1.02 fold enrichment (6-mer frequency, TF over GST control)
[7]
  binding signal: 1.05 fold enrichment (6-mer frequency, TF over GST control)
[8]
  binding signal: 1.04 fold enrichment (6-mer frequency, TF over GST control)
[9]
  binding signal: 1.01 fold enrichment (6-mer frequency, TF over GST control)
[10]
  binding signal: 1.05 fold enrichment (6-mer frequency, TF over GST control)
[11]
  binding signal: 1.06 fold enrichment (6-mer frequency, TF over GST control)
[12]
  binding signal: 1.11 fold enrichment (6-mer frequency, TF over GST control)
[13]
  binding signal: 1.01 fold enrichment (6-mer frequency, TF over GST control)
[14]
  binding signal: 1.11 fold enrichment (6-mer frequency, TF over GST control)
[15]
  binding signal: 1.05 fold enrichment (6-mer frequency, TF over GST control)
[16]
  binding signal: 1.09 fold enrichment (6-mer frequency, TF over GST control)
[17]
  binding signal: 1.18 fold enrichment (6-mer frequency, TF over GST control)
[18]
  binding signal: 1.08 fold enrichment (6-mer frequency, TF over GST control)
